From the supplement of paper PMC10849652
Targets with a hit are over-represented here; the source holds about 7,900 in all. About 0.6% of all pairs of compound and target were hits.

compound: CN1CC[C@H](c2c(O)cc(O)c3c(=O)cc(-c4ccccc4Cl)oc23)[C@H](O)C1 [alvocidib]; assay: log2 fold change, soluble protein after heating vs DMSO (PISA); higher = thermal stabilisation; K562 cells, 10 uM, 30 min; active = over 0.2 and 3.5 SD of the protein, either way, in both replicates (recomputed)
Outline: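 Soluble protein was quantified by TMTpro 16plex LC-MS/MS after channel sums were equalised. It was obtained as the supernatant after 21,000xg for 90 min from pooled aliquots of K562 cells (2×10^6 cells/mL, 10 μM compound, 30 min) heated for 3 min across 48°C-58°C and extracted in PBS with 0.5% NP-40 at 4°C. Thermal stability values are relative to control samples and come from duplicates. They are given as log2 fold changes.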

UniProt Q9NVH2, sequence (Q9NVH2 whole entry, looked up): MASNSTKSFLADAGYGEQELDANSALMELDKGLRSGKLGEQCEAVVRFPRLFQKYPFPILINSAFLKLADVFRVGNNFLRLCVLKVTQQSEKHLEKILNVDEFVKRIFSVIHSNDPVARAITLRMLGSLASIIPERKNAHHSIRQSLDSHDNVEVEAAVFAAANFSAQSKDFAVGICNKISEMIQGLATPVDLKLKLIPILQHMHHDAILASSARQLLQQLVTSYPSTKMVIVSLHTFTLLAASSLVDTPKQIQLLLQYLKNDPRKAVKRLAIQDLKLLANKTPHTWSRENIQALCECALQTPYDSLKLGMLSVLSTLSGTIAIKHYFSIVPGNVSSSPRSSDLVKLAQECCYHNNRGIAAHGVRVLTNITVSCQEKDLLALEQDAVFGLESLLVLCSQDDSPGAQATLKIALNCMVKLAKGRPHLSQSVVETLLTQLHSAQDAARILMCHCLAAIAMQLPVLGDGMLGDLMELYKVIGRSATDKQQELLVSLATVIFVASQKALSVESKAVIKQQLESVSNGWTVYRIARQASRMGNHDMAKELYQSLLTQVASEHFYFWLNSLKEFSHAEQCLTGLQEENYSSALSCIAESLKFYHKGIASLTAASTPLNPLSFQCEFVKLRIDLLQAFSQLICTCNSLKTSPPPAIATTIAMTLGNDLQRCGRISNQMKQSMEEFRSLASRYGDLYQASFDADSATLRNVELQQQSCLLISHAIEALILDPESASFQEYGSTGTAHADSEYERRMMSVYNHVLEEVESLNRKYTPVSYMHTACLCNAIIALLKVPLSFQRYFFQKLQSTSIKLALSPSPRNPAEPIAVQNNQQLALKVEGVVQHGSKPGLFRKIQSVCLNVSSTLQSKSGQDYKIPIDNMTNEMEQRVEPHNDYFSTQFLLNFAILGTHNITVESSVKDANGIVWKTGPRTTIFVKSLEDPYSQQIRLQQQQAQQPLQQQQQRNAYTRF
UniProt P33947, sequence (P33947 whole entry, looked up): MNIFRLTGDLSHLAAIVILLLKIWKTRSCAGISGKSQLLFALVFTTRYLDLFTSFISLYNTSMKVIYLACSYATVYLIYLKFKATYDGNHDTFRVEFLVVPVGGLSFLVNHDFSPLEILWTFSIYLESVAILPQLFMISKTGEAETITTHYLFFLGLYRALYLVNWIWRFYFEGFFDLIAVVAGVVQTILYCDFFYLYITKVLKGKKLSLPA
UniProt P20700, sequence (P20700 whole entry, looked up): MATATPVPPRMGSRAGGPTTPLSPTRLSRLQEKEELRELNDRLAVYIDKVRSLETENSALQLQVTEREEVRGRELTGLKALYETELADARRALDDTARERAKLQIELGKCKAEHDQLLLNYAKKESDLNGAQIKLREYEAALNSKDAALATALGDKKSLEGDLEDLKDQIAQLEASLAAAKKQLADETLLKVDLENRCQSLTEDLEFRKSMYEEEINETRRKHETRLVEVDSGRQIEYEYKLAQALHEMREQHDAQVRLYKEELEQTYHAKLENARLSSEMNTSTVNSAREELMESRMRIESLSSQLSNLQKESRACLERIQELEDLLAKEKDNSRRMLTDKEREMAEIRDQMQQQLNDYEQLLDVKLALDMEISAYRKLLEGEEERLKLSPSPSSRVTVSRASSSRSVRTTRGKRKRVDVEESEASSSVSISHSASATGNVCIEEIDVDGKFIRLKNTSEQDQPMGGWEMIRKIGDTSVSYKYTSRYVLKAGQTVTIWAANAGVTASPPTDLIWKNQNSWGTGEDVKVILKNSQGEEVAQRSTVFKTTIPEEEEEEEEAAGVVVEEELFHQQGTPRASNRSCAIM
UniProt Q7L2J0, sequence (Q7L2J0 whole entry, looked up): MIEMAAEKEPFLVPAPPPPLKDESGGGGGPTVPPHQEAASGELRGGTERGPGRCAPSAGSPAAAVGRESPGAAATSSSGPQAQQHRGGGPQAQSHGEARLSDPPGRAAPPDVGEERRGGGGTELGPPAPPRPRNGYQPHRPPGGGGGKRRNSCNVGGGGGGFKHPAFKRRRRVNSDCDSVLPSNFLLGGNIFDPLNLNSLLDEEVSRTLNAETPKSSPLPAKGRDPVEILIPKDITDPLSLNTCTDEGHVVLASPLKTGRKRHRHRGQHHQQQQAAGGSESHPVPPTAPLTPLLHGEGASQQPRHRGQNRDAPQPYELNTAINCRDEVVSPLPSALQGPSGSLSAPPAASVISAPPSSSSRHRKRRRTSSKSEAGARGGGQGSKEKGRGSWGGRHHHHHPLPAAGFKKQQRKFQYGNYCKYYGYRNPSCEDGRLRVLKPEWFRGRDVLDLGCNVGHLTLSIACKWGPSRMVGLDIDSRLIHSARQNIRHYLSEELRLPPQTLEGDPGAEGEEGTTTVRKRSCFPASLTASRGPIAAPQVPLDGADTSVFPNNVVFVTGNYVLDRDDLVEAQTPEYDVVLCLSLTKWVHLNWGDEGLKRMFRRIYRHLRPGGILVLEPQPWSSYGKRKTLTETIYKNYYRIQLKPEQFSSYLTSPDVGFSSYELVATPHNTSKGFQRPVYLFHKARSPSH
UniProt Q7LBC6, sequence (Q7LBC6 whole entry, looked up): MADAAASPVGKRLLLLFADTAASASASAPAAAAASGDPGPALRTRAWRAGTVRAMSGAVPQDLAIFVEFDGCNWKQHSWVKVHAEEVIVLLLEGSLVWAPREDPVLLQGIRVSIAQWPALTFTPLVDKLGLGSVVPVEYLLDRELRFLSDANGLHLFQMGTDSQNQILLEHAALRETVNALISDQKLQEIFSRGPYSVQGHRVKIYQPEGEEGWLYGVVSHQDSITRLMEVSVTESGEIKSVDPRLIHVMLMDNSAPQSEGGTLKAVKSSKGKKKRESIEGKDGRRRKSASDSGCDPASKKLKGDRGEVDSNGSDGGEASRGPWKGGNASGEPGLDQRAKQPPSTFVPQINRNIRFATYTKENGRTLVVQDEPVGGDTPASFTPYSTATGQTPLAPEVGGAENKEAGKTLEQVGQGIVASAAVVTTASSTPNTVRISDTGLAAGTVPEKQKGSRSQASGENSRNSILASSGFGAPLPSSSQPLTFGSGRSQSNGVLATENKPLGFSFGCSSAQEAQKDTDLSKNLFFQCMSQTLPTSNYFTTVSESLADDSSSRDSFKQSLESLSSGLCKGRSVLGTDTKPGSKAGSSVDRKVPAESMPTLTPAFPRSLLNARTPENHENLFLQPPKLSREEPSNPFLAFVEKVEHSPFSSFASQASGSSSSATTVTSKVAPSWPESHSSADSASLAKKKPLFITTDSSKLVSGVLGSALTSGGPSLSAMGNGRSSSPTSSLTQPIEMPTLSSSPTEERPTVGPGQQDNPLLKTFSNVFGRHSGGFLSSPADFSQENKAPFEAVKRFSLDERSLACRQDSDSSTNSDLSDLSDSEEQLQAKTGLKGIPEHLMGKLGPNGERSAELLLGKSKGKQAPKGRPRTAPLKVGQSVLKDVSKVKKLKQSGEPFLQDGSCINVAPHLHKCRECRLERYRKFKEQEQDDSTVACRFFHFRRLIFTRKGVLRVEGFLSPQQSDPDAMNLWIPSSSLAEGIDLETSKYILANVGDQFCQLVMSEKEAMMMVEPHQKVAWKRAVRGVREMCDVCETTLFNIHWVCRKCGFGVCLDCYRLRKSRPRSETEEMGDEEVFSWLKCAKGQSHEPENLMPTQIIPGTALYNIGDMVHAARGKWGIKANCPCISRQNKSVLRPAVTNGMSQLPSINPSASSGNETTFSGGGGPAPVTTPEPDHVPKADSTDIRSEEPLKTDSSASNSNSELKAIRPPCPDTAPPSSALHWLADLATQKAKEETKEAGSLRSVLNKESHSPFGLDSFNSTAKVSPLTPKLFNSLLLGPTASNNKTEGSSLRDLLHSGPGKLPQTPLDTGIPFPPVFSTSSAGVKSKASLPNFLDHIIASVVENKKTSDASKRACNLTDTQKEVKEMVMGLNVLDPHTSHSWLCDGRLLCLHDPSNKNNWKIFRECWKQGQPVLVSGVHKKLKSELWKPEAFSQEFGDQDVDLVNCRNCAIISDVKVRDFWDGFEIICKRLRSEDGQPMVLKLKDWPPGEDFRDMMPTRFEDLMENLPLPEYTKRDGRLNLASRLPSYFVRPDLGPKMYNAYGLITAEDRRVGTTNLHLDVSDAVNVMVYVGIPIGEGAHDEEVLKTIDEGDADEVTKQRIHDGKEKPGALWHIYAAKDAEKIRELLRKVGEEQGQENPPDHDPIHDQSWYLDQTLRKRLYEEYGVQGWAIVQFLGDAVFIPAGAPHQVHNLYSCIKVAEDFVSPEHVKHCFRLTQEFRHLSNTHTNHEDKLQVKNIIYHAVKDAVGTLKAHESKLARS
UniProt Q9C0E8, sequence (Q9C0E8 whole entry, looked up): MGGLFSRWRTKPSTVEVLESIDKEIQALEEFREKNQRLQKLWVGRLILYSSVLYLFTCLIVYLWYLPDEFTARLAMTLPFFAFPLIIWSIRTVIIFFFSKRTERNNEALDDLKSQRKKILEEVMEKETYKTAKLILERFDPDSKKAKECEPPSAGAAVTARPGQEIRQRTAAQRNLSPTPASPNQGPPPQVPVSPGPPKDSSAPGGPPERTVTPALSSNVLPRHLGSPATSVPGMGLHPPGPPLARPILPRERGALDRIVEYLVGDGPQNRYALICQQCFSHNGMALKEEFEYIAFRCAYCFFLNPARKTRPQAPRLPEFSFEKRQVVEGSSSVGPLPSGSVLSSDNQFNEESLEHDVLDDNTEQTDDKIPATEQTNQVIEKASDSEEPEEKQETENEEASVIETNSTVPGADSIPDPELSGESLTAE
UniProt P49006, sequence (P49006 whole entry, looked up): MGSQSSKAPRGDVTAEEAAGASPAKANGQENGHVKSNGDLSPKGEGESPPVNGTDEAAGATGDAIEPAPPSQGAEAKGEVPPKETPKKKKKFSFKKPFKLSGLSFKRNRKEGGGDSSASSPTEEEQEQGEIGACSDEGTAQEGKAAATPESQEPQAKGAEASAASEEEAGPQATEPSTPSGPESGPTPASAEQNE

log2 fold change, inactive:
KDM3B (UniProt Q7LBC6) -0.091
MAP2K7 isoform 4 (UniProt O14733) -0.028
MIEF1 (UniProt L0R8F8) 0.009
MARCKSL1 (UniProt P49006) -0.005
MEPCE (UniProt Q7L2J0) -0.112
MCUR1 (UniProt Q96AQ8) -0.035
MED1 (UniProt Q15648) -0.11
LNPEP (UniProt Q9UIQ6) 0.01
IPO7 (UniProt O95373) -0.146
LMNB1 (UniProt P20700) -0.173
MAGEC2 (UniProt Q9UBF1) -0.034
KDELR2 (UniProt P33947) 0.018
INTS7 (UniProt Q9NVH2) -0.095
LMBRD2 (UniProt Q68DH5) -0.041
INPP5B (UniProt P32019) -0.076
IRF2BPL (UniProt Q9H1B7) -0.079
KIF3A (UniProt Q9Y496) -0.02
LNPK (UniProt Q9C0E8) -0.006
LEO1 (UniProt Q8WVC0) -0.137
MCU (UniProt Q8NE86) -0.08
MAP1LC3B2 (UniProt A6NCE7) -0.063
MAST4 (UniProt O15021) -0.065
ILK (UniProt Q13418) -0.107
